Screens from PubChem BioAssay.
A selection: hits, their analogues and other compounds. The true share with any hit is near 7.9%.
KB-V1 cytotox = KB-V1 MDR subline cytotoxicity; KB-V1 MDR cells viability, CellTiter-Glo, 72 h; 400,000 compounds, 3.4% hits; AID 1347076; Potency, µM (top dose mostly 46.1 µM), hits mostly cytotoxic; further: on the % scale 0 is the no-effect control and ±100 the full control effect; nearly all actives have a fitted effect of over 60% in size
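Drug-selected KB-V1 cells, grown in DMEM lacking phenol red with 10% FBS, receive compound titrations; after three days at 37 degrees C, surviving cell ATP is quantified by CellTiter-Glo luminescence and responses normalized and curve-fitted.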
SW480 rerep = inducers of DNA re-replication in SW480 colon cancer cells | SW480 DNA re-replication, Hoechst DNA content imaging, 48 h | Potency, µM (top dose mostly 46.1 µM), for inactives: top-dose re-replication activation, most hits filed as activators | 340,000 compounds, 1.8% hits; further: % of control where 0% means no effect; nearly all actives have a fitted effect of over 55% in size
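Readout is total intensity of Hoechst-stained nuclei, excited at 405 nm and collected at 500-530 nm. Compound treatment lasted 48 hr at 37 C in 5% CO2 before staining.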
HT1080NT lethal = kills 2HG-producing HT-1080-NT fibrosarcoma cells; HT-1080-NT fibrosarcoma viability, CellTiter-Glo ATP luminescence, 48 h; Potency, µM (series often up to 46.1 µM), for the others: at the highest dose activity, negative = less viability, most hits filed as cytotoxic; 360,000 compounds, 1.6% hits; AID 686970;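 further: NT is the 2HG producing partner of a matched IDH1 knockdown line; 0% = DMSO-treated cells and -100% = media-only wells without cells; nearly all actives have a fitted effect of over 55% in size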
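Viability of the 2HG-overproducing fibrosarcoma line after 48 hours of compound exposure at 37 degrees C was determined by luminescence with CellTiter-Glo, and concentration-effect curves were then fitted and categorized.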
KB-3-1 tox = KB-3-1 parental cell cytotoxicity; KB-3-1 viability, CellTiter-Glo ATP luminescence, 72 h; Potency, µM (highest dose often 46.1 µM), actives largely listed as cytotoxic; 400,000 compounds, 1.4% hits; further: on the % scale 0 is the no-effect control and ±100 the full control effect; nearly all actives have a fitted effect of over 60% in size
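Using CellTiter-Glo luminescence, growth of non-resistant KB-3-1 adenocarcinoma cells is assessed 72 h after pin-tool compound addition at 37 °C. Normalized responses across the concentration series yield fitted curves.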
HT1080 IDH1KD tx = toxicity to HT-1080 IDH1 knockdown cells (counter line); HT-1080 IDH1 knockdown viability, ATP luminescence, 48 h; Potency, µM (top dose mostly 46.1 µM), inactives show top-dose activity, negative = toxicity, most hits filed as cytotoxic; 360,000 compounds, 2% hits; AID 686971;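 further: 0% = DMSO wells and -100% = cell-free medium wells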
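After a 2 h attachment period, IDH1KD HT-1080 cells took pin-transferred compound for 48 h at 37 °C; ATP-based luminescence after 10 min room-temperature reagent incubation reported viability.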
MCF10A rerep = inducers of DNA re-replication in MCF 10A breast cells. MCF 10A DNA re-replication, Hoechst nuclear intensity, 48 h. Potency, µM (highest dose often 46.1 µM), for inactives: at the highest dose activity, positive = re-replication, actives largely listed as activators. AID 624296. 350,000 compounds, 2.9% hits; further: % of control where 0% means no effect; nearly all actives have a fitted effect of over 50% in size
The depositor's hits bear a star. The call rests on the fitted dose curve; in most records, active means well fitted curve in the direction sought with a large enough effect; inconclusive means small, poorly fitted or top-dose-only effect, or another doubt; inactive means no such curve, though single readings can be large; an effect the other way counts as inactive or inconclusive. Potency means the concentration at half of the fitted maximal effect.

Results for Cc1[nH]c2c(C)cccc2c1CCNC(=O)c1ccc2c(c1[N+](=O)[O-])C(=O)c1ccccc1C2=O ?
KB-V1 cytotox: inactive; SW480 rerep: 18µM*; HT1080NT lethal: 16µM*; KB-3-1 tox: inconclusive; HT1080 IDH1KD tx: 21µM*; MCF10A rerep: 7.9µM*

Results for COc1cccc(C(=O)NCC(=O)OCc2cc(=O)n3c(C)csc3n2)c1 ?
KB-V1 cytotox: inactive; KB-3-1 tox: inactive

What do the screens show for `Cc1ccc(C)c(S(=O)(=O)Nc2cc(SCC(=O)O)c(O)c3ccccc23)c1`?
KB-V1 cytotox: inconclusive; SW480 rerep: inconclusive; HT1080NT lethal: 23µM*; KB-3-1 tox: inconclusive; HT1080 IDH1KD tx: 18µM*; MCF10A rerep: inconclusive

How did Cc1cc(NC(=O)NC(=O)c2ccccc2NC(=O)CN)ccc1Oc1ncc(Br)cn1 do in these assays?
KB-V1 cytotox: inconclusive; SW480 rerep: 2.9µM*; HT1080NT lethal: 0.52µM*; KB-3-1 tox: 1.2µM*; HT1080 IDH1KD tx: inconclusive; MCF10A rerep: inconclusive

How did O=S(=O)(Cc1cc(Cl)nc(-c2ccccc2)n1)c1ccccc1 do in these assays?
KB-V1 cytotox: inactive; SW480 rerep: inconclusive; HT1080NT lethal: 2%; KB-3-1 tox: inactive; HT1080 IDH1KD tx: inconclusive; MCF10A rerep: 21µM*

What do the screens show for `CCOc1ccc(S(=O)(=O)Nc2cc(S(=O)(=O)N(CC)CC)ccc2N2CCCC2)cc1`?
KB-V1 cytotox: 2.6µM*; SW480 rerep: inconclusive; HT1080NT lethal: -4%; KB-3-1 tox: inconclusive; HT1080 IDH1KD tx: -5%; MCF10A rerep: -55%

What do the screens show for `COc1cc(OC)cc(-n2c(=O)c3ccccc3n(CC(=O)NCCc3ccc(OC)c(OC)c3)c2=O)c1`?
KB-V1 cytotox: inconclusive; KB-3-1 tox: inactive

What do the screens show for `Cc1ccc(NC(=O)c2oc3ccccc3c2NC(=O)c2cc3ccccc3o2)cc1`?
KB-V1 cytotox: inactive; KB-3-1 tox: inactive

What do the screens show for `Cc1ccc(Cl)cc1NC(=O)Nc1cn(CC(C)C)c(=O)c2ccccc12`?
KB-V1 cytotox: inconclusive; KB-3-1 tox: inactive

How did CCOC(=O)N1CCc2c(sc3c2c(=O)n(-c2ccc(Cl)cc2)c(=O)n3CC(=O)Nc2ccccc2)C1 do in these assays?
KB-V1 cytotox: inactive; KB-3-1 tox: inactive

Results for C=CCNc1cc(C(F)(F)F)nc(-c2ccccn2)n1 ?
KB-V1 cytotox: inactive; SW480 rerep: -2%; HT1080NT lethal: 8%; KB-3-1 tox: inactive; HT1080 IDH1KD tx: 0%; MCF10A rerep: 3%

Results for COC(=O)c1cc2c(ccn2-c2ccc(F)cc2)n1Cc1ccc(OC(C)=O)cc1 ?
KB-V1 cytotox: inconclusive; SW480 rerep: -1%; HT1080NT lethal: 0%; KB-3-1 tox: inactive; HT1080 IDH1KD tx: -17%; MCF10A rerep: inconclusive

Results for Cc1ccc(Nc2nc(NCc3ccco3)nc3nccnc23)cc1Cl ?
KB-V1 cytotox: inactive; KB-3-1 tox: inconclusive

Results for Cc1c(C(=O)NCc2ccccc2Cl)sc2ncnc(N(C)C3CCCCC3)c12 ?
KB-V1 cytotox: inconclusive; KB-3-1 tox: 21µM*

How did CCN(CC)c1ccc(/C=N/NC(=O)c2ccoc2C)c(O)c1 do in these assays?
KB-V1 cytotox: inconclusive; SW480 rerep: 13µM*; HT1080NT lethal: inconclusive; KB-3-1 tox: 12µM*; HT1080 IDH1KD tx: 5.2µM*; MCF10A rerep: inconclusive

Results for Cc1nc(NC(=O)c2ccco2)sc1C(=O)Nc1ccc(Br)cc1 ?
KB-V1 cytotox: inactive; SW480 rerep: 1%; KB-3-1 tox: inconclusive; MCF10A rerep: 23µM*

Results for C=Cc1ccc(Cn2nc(-c3ccc(C)c(S(=O)(=O)N(CC)CC)c3)ccc2=O)cc1 ?
KB-V1 cytotox: inactive; KB-3-1 tox: inactive

How did Cc1nc2cc(NC(=O)c3ccc(Cl)cc3)ccc2n1C do in these assays?
KB-V1 cytotox: inactive; SW480 rerep: inconclusive; HT1080NT lethal: -8%; KB-3-1 tox: inactive; HT1080 IDH1KD tx: 0%; MCF10A rerep: -2%

How did Cc1cccc2c(C(=O)N3CCN(c4ccccc4)CC3)cc(-c3ccncc3)nc12 do in these assays?
KB-V1 cytotox: 3.7µM*; SW480 rerep: 6.5µM*; HT1080NT lethal: 1.3µM*; KB-3-1 tox: 4.1µM*; HT1080 IDH1KD tx: 1.3µM*; MCF10A rerep: 7.3µM*

Results for COc1ccc(/C(C)=N/NC(=O)c2nnn(-c3nonc3N)c2CN(C)c2ccccc2)cc1 ?
KB-V1 cytotox: inactive; SW480 rerep: -9%; HT1080NT lethal: -4%; KB-3-1 tox: inactive; HT1080 IDH1KD tx: -7%; MCF10A rerep: 4%

Results for CC1=C(c2ccc(C)c(C)c2)S(=O)(=O)N=C1N1CCC(C(=O)NC(C)Cc2ccco2)CC1 (stereo not given) ?
KB-V1 cytotox: inactive; KB-3-1 tox: inactive

Results for Cc1cc(-c2ccc(/C=N/n3cnnc3)o2)ccc1Cl ?
KB-V1 cytotox: inactive; SW480 rerep: -3%; HT1080NT lethal: 3%; KB-3-1 tox: inactive; HT1080 IDH1KD tx: 1%; MCF10A rerep: -2%

Results for Cc1ccc(S(=O)(=O)N2C3CCCCC3O[C@H]2CC(=O)c2ccccc2)cc1 (stereo not given in full) ?
KB-V1 cytotox: inconclusive; HT1080NT lethal: inconclusive; KB-3-1 tox: inactive; HT1080 IDH1KD tx: -22%

How did O=[N+]([O-])c1cc(-c2nc(-c3cccnc3)no2)ccc1NCc1ccccc1 do in these assays?
KB-V1 cytotox: inactive; KB-3-1 tox: inactive

Results for CCOc1ccc(NC(=O)CN(C)C(=O)Cc2ccc3c(c2)OCCO3)cc1OCC ?
KB-V1 cytotox: inactive; HT1080NT lethal: -3%; KB-3-1 tox: inactive; HT1080 IDH1KD tx: -2%

How did C=CCSC1=NC(=O)/C(=C/c2cccs2)S1 do in these assays?
KB-V1 cytotox: inactive; SW480 rerep: 3%; HT1080NT lethal: 5%; KB-3-1 tox: inactive; HT1080 IDH1KD tx: -2%; MCF10A rerep: 18µM*

Results for COc1cc(C(C(=O)NC(C)(C)C)N(Cc2ccccc2)C(=O)c2cnccn2)cc(OC)c1OC (stereo not given) ?
KB-V1 cytotox: inactive; SW480 rerep: inconclusive; HT1080NT lethal: 5%; KB-3-1 tox: inactive; HT1080 IDH1KD tx: 4%; MCF10A rerep: inconclusive
